Measured values from PubChem BioAssay (NCI).
The panel holds about 83,000 compounds, 20% with a hit somewhere; the sample as a whole holds those more often.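 Results are percent growth after 48 hours of single-concentration exposure. 100 means growth as in untreated cells, lower positive values show inhibition; negative values down to -100 show cell death.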 A number with no mark means an inactive call. Activity calls are given as the source filed them. The calls were made as follows: active = growth percent below 10; inactive = the rest.

Each compound was assayed on SF-539 CNS (assay: NCI-60 one-dose screen, 48 h (100 = growth as untreated, 0 = no growth, -100 = all killed)). Conditions: 10 µM unless noted.

SMILES | growth
Fc1ccc(C2=NN(c3ccccc3)C(c3sc(N(CCCl)CCCl)nc3Cl)C2)cc1 (centres undefined) | 101%
CC[C@H](C)[C@H](NC(=O)Nc1ccccc1)C(=O)N(C)[C@H](C[C@@H](OC(C)=O)c1nc(C(=O)N[C@@H](Cc2ccccc2)C[C@H](C)C(=O)OC)cs1)C(C)C | -26.3% (active)
c1ccc(CCN2CCCCC2Cc2ccccc2)cc1 (centres undefined) | 101%
CC(=O)O[C@H]1CCC2(C)C(=CCC3C2CCC2(C)/C(=N/OC(=O)c4ccc(N(CCCl)CCCl)cc4)CCC32)C1 (some centres undefined) | 51.5%
O=C(N/N=C/c1ccc(N(CCCl)CCCl)cc1)c1cc(=O)[nH]c(=O)[nH]1 | 91.3%
O=[As]c1ccc(C(=O)c2ccc(Oc3ccccc3)cc2)cc1 (centres undefined) | -98.4% (active)
O=[N+]([O-])c1cc([N+](=O)[O-])c(Cl)c(Cl)c1Cl | 11.6%
Cc1cc(NC(=O)NCCOc2ccc(N3C(N)=NC(N)=NC3(C)C)cc2Cl)ccc1S(=O)(=O)F | 33.6%
COc1ccc2c(c1)NC1=C(C(=O)OC1)C2c1cc(OC)c(OC)c(OC)c1 (centres undefined) | -4.41% (active)
C=CCc1ccc(OC(=O)Cc2ccccc2)c(OC)c1 | 97.8%
CC(C)(O)/C=C/C(=O)[C@](C)(O)[C@H]1[C@H](O)C[C@@]2(C)[C@@H]3CC=C4[C@@H](C=C(O)C(=O)C4(C)C)[C@]3(C)C(=O)C[C@]12C | -53.6% (active)
C[C@]12CCc3sc(-c4ccc(Cl)cc4)nc3C1=CC[C@@H]1[C@@H]2CC[C@]2(C)C(=O)CC[C@@H]12 | 29.6%
C=CCC1(CC)C(=O)NC(=S)NC1=O | 98.3%
NC(Cc1ccc2c(c1)OCO2)c1ccc2c(c1)OCO2 (centres undefined) | 114%
O=C(CF)N(O)c1ccc(/C=C/c2ccccc2)cc1 | 36.2%
COc1ccc(/C=C(/C(=O)N2CCCC2)c2cc(OC)c(OC)c(OC)c2)cc1N | 3.13% (active)
Nc1nc(N)c(-c2ccc(Cl)c(Cl)c2)c(/C=C/c2ccc(S(=O)(=O)F)cc2)n1 | 80.1%
Nc1c(Br)cc([N+](=O)[O-])cc1[N+](=O)[O-] | 110%
Oc1ccc(O)c2c1C1(Cl)C(Cl)=C(Cl)C2(Cl)C1(Cl)Cl | 68.2%
CN(C)P1(N(C)C)=NP(N(C)C)(N(C)C)=NP(N(C)C)(N(C)C)=N1 | 104%

SMILES | growth
CCCCNCCc1ccccn1 | 109%
CNC(=O)Oc1cccc(OC)c1 | 111%
C=C=[CH][Sn]([c]1ccccc1)([c]1ccccc1)[c]1ccccc1 | -29.9% (active)
NC(=O)SCC(=O)Nc1ccc([As](=O)(O)O)cc1 | 83.8%
C[C@]12CC[C@H]3[C@@H](C[C@@H]4N=C(c5ccc(O)cc5)S[C@@]45C[C@H](O)CC[C@]35C)[C@@H]1CC[C@@H]2O | 8.02% (active)
CC1(C)N=C(N)N=C(N)N1c1ccc(CCCCc2ccc(S(=O)(=O)F)cc2)cc1 | 28.6%
Nc1c(Br)cc2c3c(cccc13)-c1ccccc1-2 | 77.7%
COc1cc2c(cc1OC)CN(C)C(C)C2 (centres undefined) | 105%
CC(C)C1c2ccc(O)cc2Oc2nc(N)c(C#N)c(N)c21 (centres undefined) | 93.5%
c1ccc2nc(OCCN3CC3)ccc2c1 | 97.5%
CC1(C)N=C(N)N=C(N)N1c1ccc(CNC(=O)Nc2ccc(S(=O)(=O)F)c(Cl)c2)c(Cl)c1 | 24.9%
c1ccc(-c2ccc3ccccc3[o+]2)cc1 | 101%
CSc1ccccc1NP1(=O)OCC(C)([N+](=O)[O-])CO1 (centres undefined) | 91.4%
CC1COC(=O)C1 (centres undefined) | 96.4%
C[CH2][Pb]([CH2]C)([CH2]C)[O]C(=O)COc1ccccc1 | -21.8% (active)
COc1ccc(/C=C\c2cc(OC)c(OC)c(OC)c2)cc1N/C=C\C(=O)c1c[nH]c2ccccc12 | -43.4% (active)
CCCC(C)(C)c1ccc2c(c1)OC(C)(C)[C@@H]1CC=C(C)C[C@@H]21 | 104%
OC1(c2ccc(Cl)cc2Cl)c2ccccc2C2=NCCN21 (centres undefined) | 102%
O=C(Nc1ccc(S(=O)(=O)F)cc1)Oc1ccccc1 | 104%
